# Assay results taken from PubChem BioAssay (NCATS).
# Unmarked numbers belong to inactive results. Inconclusive results are not listed. Activity calls are given as the source filed them. Unless noted, the call rests on the fitted dose curve; in most records, active means well fitted inhibition curve with a large enough effect; inconclusive means small, poorly fitted or top-dose-only effect; inactive means flat fitted curve, though single readings scatter.
# Molecular target: DNA dC->dU-editing enzyme APOBEC-3G (Homo sapiens) (UniProt Q9HC16)
# Sequence (Q9HC16 whole entry, looked up): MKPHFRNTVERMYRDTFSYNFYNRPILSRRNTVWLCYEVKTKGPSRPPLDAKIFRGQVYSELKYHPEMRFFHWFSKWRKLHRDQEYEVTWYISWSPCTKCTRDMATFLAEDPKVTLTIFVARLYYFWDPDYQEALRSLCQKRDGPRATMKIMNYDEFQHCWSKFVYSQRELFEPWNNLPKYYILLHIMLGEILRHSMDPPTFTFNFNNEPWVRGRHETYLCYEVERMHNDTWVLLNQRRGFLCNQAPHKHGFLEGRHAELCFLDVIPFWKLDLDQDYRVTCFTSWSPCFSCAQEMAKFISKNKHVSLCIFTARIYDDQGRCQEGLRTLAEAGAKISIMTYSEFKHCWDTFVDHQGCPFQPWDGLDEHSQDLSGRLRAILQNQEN
# Experiment: qHTS for inhibitors of Vif-A3G interactions: Validation (AID 588379); further: 0% is about no effect
# Details: Vif-A3G protein interaction assay; series mostly up to 46.1 µM; activity change, negative = inhibition: at the top concentration
# Outline: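 HeLa cells stably expressing Vif and A3G-eYFP, 700 cells/well, incubated overnight at 37 deg C, then exposed to compound overnight at 37 deg C. Inhibition of Vif-mediated degradation read as increased yellow fluorescence (Ex 488/Em 500-530) by laser-scanning cytometry.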
row,SMILES,"activity change, negative = inhibition"
1,O=C(O)CN1C(=O)c2cccc3cccc(c23)C1=O,1.6%
2,O=c1cc(CO)occ1O,-4.29%
3,Cc1cccc(Nc2cc(Cl)nc(SCC(=O)O)n2)c1C,-1.25%
4,c1ccc(CN(CC2=NCCN2)c2ccccc2)cc1,-1.08%
5,OC[C@H]1O[C@@H](O[C@@H]2[C@@H](CO)O[C@](O)(CO)[C@H]2O)[C@H](O)[C@@H](O)[C@H]1O,-1.02%
6,CC1(C)[C@@H]2CC[C@@]1(C)C(=O)C2,6.08%

# Molecular target: Estrogen receptor (Homo sapiens) (UniProt P03372)
# Sequence (P03372 whole entry, looked up): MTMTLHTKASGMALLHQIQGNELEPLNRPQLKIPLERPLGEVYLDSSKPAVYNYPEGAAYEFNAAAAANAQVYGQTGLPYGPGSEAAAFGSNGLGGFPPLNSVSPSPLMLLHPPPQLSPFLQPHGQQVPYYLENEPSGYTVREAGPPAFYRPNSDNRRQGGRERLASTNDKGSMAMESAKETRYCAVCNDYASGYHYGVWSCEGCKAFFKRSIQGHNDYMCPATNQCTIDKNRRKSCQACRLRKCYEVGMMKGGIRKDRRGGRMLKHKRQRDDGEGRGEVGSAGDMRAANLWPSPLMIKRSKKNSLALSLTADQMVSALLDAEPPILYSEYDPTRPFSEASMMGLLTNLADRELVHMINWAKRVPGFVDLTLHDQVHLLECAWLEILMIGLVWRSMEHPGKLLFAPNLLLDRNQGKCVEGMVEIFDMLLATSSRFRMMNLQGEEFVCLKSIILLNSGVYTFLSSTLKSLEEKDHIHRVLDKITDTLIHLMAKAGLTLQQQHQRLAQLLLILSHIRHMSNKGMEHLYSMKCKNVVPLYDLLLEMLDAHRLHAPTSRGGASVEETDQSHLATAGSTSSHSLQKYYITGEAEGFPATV
# Experiment: qHTS assay for small molecule antagonists of estrogen receptor alpha signaling (AID 588513; active means well fitted curve in the direction sought with a large enough effect in the signal ratio, with a control signal flat, not every such curve was filed as active; the % refers to the signal ratio; further: on the % scale 0 is the no-effect control and ±100 the full control effect)
# Details: ER-alpha-UAS-bla HEK293, beta-lactamase ratio, antagonist mode; series mostly up to 76.9 µM; activity, negative = inhibition: at the top concentration
# Outline: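 Cells were plated at 5000/well and incubated 4 h at 37 C. Compounds were added as 1:2 dilution series, duplicates. 17-beta-estradiol (0.5nM final) was added for 18 h before CCF4 detection.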
SMILES,"activity, negative = inhibition",outcome
Oc1cccc(O)c1,5.44%,
CCCCC(CC)COC(=O)c1ccccc1O (stereo not given),-5.74%,
CC12CCC(CC1)C(C)(C)O2,15.9%,
COc1ccccc1O,,inactive
Nc1ccc(S(=O)(=O)Nc2nccs2)cc1,8.81%,
CCOC(=O)c1ccc(O)cc1,-7.94%,
Cc1cccc(Nc2cc(Cl)nc(SCC(=O)O)n2)c1C,-22.7%,
[Cl][In]([Cl])[Cl],20.6%,
CC1(C)[C@@H]2CC[C@@]1(C)C(=O)C2,3.07%,
